Measurements published in PubChem BioAssay (EPA / NIEHS).
Inconclusive results are not listed. The source made the active and inactive calls. How the source made its calls: active means hit-call score of the fitted dose curve at least 0.9, where 1 is the maximum; inconclusive means response in the unintended direction; inactive means score below 0.9.

tested on: not listed separately; assay: TOX21_p53_BLA_p4_viability: Viability Assessment in the Tox21 HCT-116 p53 Agonism Beta-lactamase Assay, Phase 4 (AID 2283597);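 further: hits lower the luminescence signal meaning cytotoxicity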
In short: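 Cytotoxicity as reduced cellular ATP (CellTiter-Glo luminescence, 30 min room temperature), measured in the same wells following the CCF4 FRET p53 reading. Human HCT-116 cells received compounds in DMSO (217-fold dilution) for 16 h.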

Structure (SMILES) | outcome
CCOC(=O)CC(=O)C(=O)OCC | inactive
COc1ccc(/C=C/c2cc(OC)cc(=O)o2)cc1 | inactive
C=Cc1ccccn1 | inactive
Cc1ccc(O)c(N)c1 | inactive
S=C(SSSSSSC(=S)N1CCCCC1)N1CCCCC1 | inactive
COc1ccc(-c2cc(C(F)F)nn2-c2ccc(S(N)(=O)=O)cc2)cc1F | inactive
C[Si](Cl)(c1ccccc1)c1ccccc1 | inactive
CN1CCOC(c2ccccc2)c2ccccc2C1 (stereo not drawn) | inactive
CC1CCCC(=O)C1=O (stereo not drawn) | inactive
CC(C)OC(=O)C(C(=O)OC(C)C)=C1SC=CS1 | inactive
O=C(O)CP(=O)(O)O | inactive
OCl | inactive
C1CCCNCCC1 | inactive
CCN(C)C(=O)Oc1cccc([C@H](C)N(C)C)c1 | inactive
CO[C@@]1(NC(=O)C2SC(=C(C(N)=O)C(=O)O)S2)C(=O)N2C(C(=O)O)=C(CSc3nnnn3C)CS[C@@H]21 (stereo partly drawn) | inactive
CCOC(=O)CCC(=O)O[C@H]1[C@H](O[C@@H]2[C@@H](C)[C@H](O[C@H]3C[C@@](C)(OC)[C@@H](O)[C@H](C)O3)[C@@H](C)C(=O)O[C@H](CC)[C@@](C)(O)[C@H](O)[C@@H](C)C(=O)[C@H](C)C[C@@]2(C)O)O[C@H](C)C[C@@H]1N(C)C | inactive
CN1CCc2c(c3ccccc3n2Cc2ccccc2)C1 | inactive

target: Cellular tumor antigen p53 (Homo sapiens) (UniProt P04637); assay: TOX21_p53_BLA_p5_ratio: Tox21 HCT-116 p53 Agonism Beta-lactamase Assay, Ratio, Phase 5 (AID 2283599)
Sequence (P04637 whole entry, looked up): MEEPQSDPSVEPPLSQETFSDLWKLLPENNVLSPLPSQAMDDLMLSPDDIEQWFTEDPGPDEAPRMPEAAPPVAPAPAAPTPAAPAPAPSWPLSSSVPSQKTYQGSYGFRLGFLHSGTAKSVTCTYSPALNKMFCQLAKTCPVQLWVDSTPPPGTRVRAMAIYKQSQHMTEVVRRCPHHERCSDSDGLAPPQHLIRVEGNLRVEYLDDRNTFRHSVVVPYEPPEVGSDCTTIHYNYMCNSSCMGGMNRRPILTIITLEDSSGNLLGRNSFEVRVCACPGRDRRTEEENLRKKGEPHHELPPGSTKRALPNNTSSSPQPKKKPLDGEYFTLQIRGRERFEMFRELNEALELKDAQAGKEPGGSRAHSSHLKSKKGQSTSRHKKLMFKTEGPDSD
In short: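 HCT-116 p53-bla cells (4000/well) plated 5 h, dosed with compound (217-fold DMSO dilution) for 16 h at 37 C; CCF4-AM substrate 2 h at room temperature. Activity is the 460/530 nm emission ratio (405 nm excitation), fitted in gain-of-signal direction versus DMSO.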

Structure (SMILES) | outcome | AC50
Cc1cnc(C)c(C)n1 | inactive | 
CC(C)c1ncc([N+](=O)[O-])n1C | inactive | 
CC(=O)NC[C@H]1CN(c2ccc(N3CCOCC3)c(F)c2)C(=O)O1 | inactive | 
C[C@]12CC[C@@H]3c4ccc(OC(=O)c5ccccc5)cc4CC[C@H]3[C@@H]1CC[C@@H]2O | inactive | 
CN(CCOc1ccc(NS(C)(=O)=O)cc1)CCc1ccc(NS(C)(=O)=O)cc1 |  | 37.7 µM (active)
Nc1ccc(N=Nc2ccc(N)cc2)cc1 | inactive | 
O=C(O)[C@H](O)c1ccccc1 | inactive | 
CN(C)CCN(Cc1ccccc1)c1ccccn1 | inactive | 
NC(=O)CC[C@@H]1NC(=O)[C@H](Cc2ccccc2)NC(=O)[C@H](Cc2ccc(O)cc2)NC(=O)[C@@H](N)CSSC[C@@H](C(=O)N2CCC[C@H]2C(=O)N[C@@H](CCCN=C(N)N)C(=O)NCC(N)=O)NC(=O)[C@H](CC(N)=O)NC1=O | inactive | 
CCOc1ccc(S(=O)(=O)O)c2cccnc12 | inactive | 
C=CC(=O)[O-].C=CC(=O)[O-].[Zn+2] | inactive | 
CC(C)(C)C(=O)OCC(=O)[C@H]1CC[C@H]2[C@@H]3CCC4=CC(=O)CC[C@]4(C)[C@H]3CC[C@]12C | inactive | 
NS(=O)(=O)c1cc(-c2nn[nH]n2)c(NCc2cccs2)cc1Cl | inactive | 
CCCCCC(N)=O | inactive | 
Cc1cc(=O)c(C(=O)N[C@@H](C(=O)N[C@@H]2C(=O)N3C(C(=O)O)=C(CSc4nnnn4C)CS[C@H]23)c2ccc(O)cc2)c[nH]1 | inactive | 
CCCc1nc2c(C)cc(-c3nc4ccccc4n3C)cc2n1Cc1ccc(-c2ccccc2C(=O)O)cc1 | inactive | 
O=[N+]([O-])c1ccc(Oc2ccc([N+](=O)[O-])cc2)cc1 | inactive | 
C=CC[N@@+]12CC[C@@]34c5ccccc5N5/C=C6/[C@H]7C[C@H]8[C@@]9(CC[N@@+]8(CC=C)C/C7=C/CO)c7ccccc7N(/C=C(/[C@@H](C[C@@H]31)/C(=C\CO)C2)[C@H]54)[C@@H]69 | inactive | 
CC(C)NC[C@@H](O)COc1cccc2ccccc12 | inactive | 
CC(=O)c1ccc(Cl)c(Cl)c1Cl | inactive | 
CC1(C)Cc2cccc(N)c2O1 | inactive | 
